Assay outcomes as filed in PubChem.
Compounds with a hit are over-represented: about 2.9% of the library has one in this group of screens.
KLK7 zymogen act – activates the human kallikrein-7 zymogen; activation, % at 7 µM; AID 652039; 370,000 tested, 0.9% active; P49862; purified proKLK7, EDANS-DABCYL substrate fluorescence; 100% is mature enzyme control, 0% vehicle;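 active = activation above the mean of all tested compounds plus 3 SD, computed per campaign excluding outliers beyond control limits, cut at about 13% in these data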
ADAM10 inh – ADAM10 inhibition, QFRET primary screen. O14672. recombinant ADAM10, EDANS/DABCYL FRET peptide cleavage, 3 h. 370,000 tested, 0.62% active. inhibition, % at 7 µM;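 active = inhibition above a per-campaign cutoff equal to the mean of compounds falling between control-based bounds plus 3 SD, cut at about 20% in these data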;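 note: 0% = DMSO wells while the 100% control is not disclosed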
PLCg1 inh – PLC-gamma1 (human) inhibition, primary screen. inhibition, % at 12.2 µM. purified PLC-gamma1, fluorogenic substrate, fluorescence. P19174. 370,000 tested, 0.84% active; in the data active = inhibition above about 9.5%
Target sequence (P19174 whole entry, looked up): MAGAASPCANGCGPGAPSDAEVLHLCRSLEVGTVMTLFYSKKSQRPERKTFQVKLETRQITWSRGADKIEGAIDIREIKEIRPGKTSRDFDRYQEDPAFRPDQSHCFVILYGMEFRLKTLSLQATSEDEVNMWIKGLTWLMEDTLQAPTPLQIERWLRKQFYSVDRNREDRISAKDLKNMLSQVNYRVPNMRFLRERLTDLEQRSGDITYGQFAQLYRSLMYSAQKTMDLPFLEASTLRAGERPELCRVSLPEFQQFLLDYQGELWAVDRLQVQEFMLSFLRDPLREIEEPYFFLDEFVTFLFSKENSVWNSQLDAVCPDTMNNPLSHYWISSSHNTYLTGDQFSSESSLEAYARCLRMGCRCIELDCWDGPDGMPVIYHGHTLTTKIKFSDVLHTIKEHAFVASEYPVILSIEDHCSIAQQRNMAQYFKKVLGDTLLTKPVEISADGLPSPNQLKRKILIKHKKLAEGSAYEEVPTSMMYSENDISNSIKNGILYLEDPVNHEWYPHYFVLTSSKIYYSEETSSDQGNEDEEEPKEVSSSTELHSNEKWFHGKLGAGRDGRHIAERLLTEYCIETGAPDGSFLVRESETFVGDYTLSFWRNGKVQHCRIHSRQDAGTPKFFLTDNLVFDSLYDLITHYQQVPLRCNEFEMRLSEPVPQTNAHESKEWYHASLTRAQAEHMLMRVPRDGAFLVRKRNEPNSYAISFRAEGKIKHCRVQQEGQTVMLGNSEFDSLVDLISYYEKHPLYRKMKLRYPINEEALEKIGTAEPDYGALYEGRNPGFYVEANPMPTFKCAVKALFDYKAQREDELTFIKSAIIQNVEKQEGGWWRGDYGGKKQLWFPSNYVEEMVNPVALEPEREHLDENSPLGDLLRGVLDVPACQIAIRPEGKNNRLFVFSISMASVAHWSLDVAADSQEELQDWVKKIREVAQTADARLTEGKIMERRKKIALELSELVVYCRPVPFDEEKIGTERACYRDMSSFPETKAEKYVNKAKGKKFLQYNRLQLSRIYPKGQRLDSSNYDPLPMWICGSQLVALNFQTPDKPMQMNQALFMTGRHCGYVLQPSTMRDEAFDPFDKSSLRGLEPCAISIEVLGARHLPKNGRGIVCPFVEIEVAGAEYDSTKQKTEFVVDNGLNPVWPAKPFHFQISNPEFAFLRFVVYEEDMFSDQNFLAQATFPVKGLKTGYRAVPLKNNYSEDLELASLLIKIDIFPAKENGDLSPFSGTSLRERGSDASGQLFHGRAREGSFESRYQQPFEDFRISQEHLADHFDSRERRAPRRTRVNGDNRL
ADAM17 inh – inhibitors of human ADAM17; AID 720648; recombinant ADAM17, EDANS/DABCYL FRET peptide cleavage; inhibition, % at 6.95 µM; 370,000 tested, 0.83% active; P78536;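 active = inhibition above the mean of compounds lying between control limits plus 3 SD, set per campaign, cut at about 8.5% in these data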;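 note: 0% = DMSO-only wells as the low control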
PLC-beta3 inh – PLC-beta3 (human) inhibition, primary screen. Q01970. inhibition, % at 12.2 µM. Purified PLC-beta3, fluorogenic substrate, fluorescence. 370,000 tested, 0.18% active;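 note: 0% = median of compound wells on plate and 100% = full blocker control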
PLCg1 ctr – counter-screen for PLC-beta3 inhibitors: inhibitors of human PLC-gamma1. AID 743258. inhibition, % at 12.3 µM. purified PLC-gamma1, fluorogenic substrate, fluorescence. 3,300 tested, 3.1% active. shares compounds with PLCg1 inh; in the data active = inhibition above about 9.5%
PLCbeta3 conf – confirmation of human PLC-beta3 inhibitors | inhibition, % at 12.3 µM | 3,300 tested, 1% active | purified PLC-beta3, fluorogenic substrate fluorescence | shares compounds with PLCg1 inh
* hit, by the source's call; . = no result given. Cut-off read from the data, not from the text of the source, unless noted: active = inhibition above about 11%; inactive = the rest.

SMILES | KLK7 zymogen act | ADAM10 inh | PLCg1 inh | ADAM17 inh | PLC-beta3 inh | PLCg1 ctr | PLCbeta3 conf
COCC(=O)N1CCCC(CNS(=O)(=O)c2ccc(OC)cc2)C1 (stereo not given) | 0.4 | 4.7 | 14.2* | 5.7 | 4.6 | -5.4 | -6.1
CCN1CCN(CCC(=O)Nc2ccc3c(c2)OCO3)CC1 | -0.5 | 2.9 | 12.8* | 4.8 | 8.9 | 3.3 | -6.4
COc1ccc(CCn2c(=N)c(C(=O)NCC3CCCO3)cc3c(=O)n4ccccc4nc32)cc1 (stereo not given) | 0.8 | -158.2 | -71.4 | -50.5 | -102.6 | . | .
O=S(=O)(CC1NCCc2ccccc21)NCc1ccccc1 (stereo not given) | -0.2 | 3.9 | -1.8 | 0.1 | 0.4 | . | .
CC(=O)OC[C@@H]1CN(Cc2ccccc2)C[C@H](n2cnc3c(N4CCN(c5ccccc5)CC4)ncnc32)O1 | 0.3 | 3.4 | -2.8 | 2.6 | 1.6 | . | .
Fc1ccc(CNC(=S)Nc2cccc(C(F)(F)F)c2)cc1 | 0.1 | 0.4 | -1.6 | 5.5 | 0.2 | . | .
OC(c1ccccc1)(c1ccccc1)c1cnc2ccccn12 | . | -2.9 | 1.9 | -3.6 | 2.5 | . | .
CCC(C)NC(=O)C1CCN(S(=O)(=O)c2ccc3[nH]c(=O)oc3c2)CC1 (stereo not given) | 0.6 | 1.3 | -0.1 | -4.4 | 3.2 | . | .
CCOc1ncnc2c1sc1nc3c(cc12)COC(C)(C)C3 | 0.5 | 8.9 | 10.2* | 4.0 | 2.4 | -3.8 | -1.4
N#CC1=C(N)C(C#N)(C#N)[C@H](c2cccnc2)[C@H]2CN(C(=O)OCc3ccccc3)CC=C12 | 7.9 | -144.5 | -32.3 | -45.8 | -35.3 | . | .
CCOc1cc(C(c2c(C)[nH][nH]c2=O)c2c(C)[nH][nH]c2=O)ccc1OCc1ccc([N+](=O)[O-])cc1 | 0.0 | 10.0 | 2.6 | 1.4 | 0.4 | . | .
COC(=O)C1C(c2ccccc2)C(C(=O)N2CCOCC2)C1c1ccccc1 (stereo not given) | -0.5 | -12.6 | -1.1 | 1.1 | 15.3* | -2.0 | 2.8
CCOC(=O)C1CCN(C(=O)c2cc(C)n(C(C)(C)C)n2)CC1 | -0.3 | 12.3 | 10.6* | 5.0 | -2.6 | -1.6 | -0.5
COc1ccc(S(=O)(=O)NCc2ccc(C(=O)NCCN(C)Cc3ccccc3)cc2)cc1 | 0.9 | 0.7 | 9.8* | 7.8 | 7.0 | -10.1 | -2.1
CN=C(C)/C(C(=O)OC)=C(/O)c1c(F)cccc1F | -0.1 | -7.0 | 2.2 | -2.6 | -2.1 | . | .
COc1cccc(C(=O)Nc2ccc(-n3nncc3C(C)(C)C)cc2)c1 | -0.2 | 12.4 | 8.9 | 7.1 | 11.5* | -150.9 | 3.7
C[C@@H](NC(=O)c1nc[nH]c1C(=O)NCCCCCNC(=O)OC(C)(C)C)c1ccccc1 | 0.5 | 1.6 | 0.5 | -0.7 | 0.5 | . | .
COc1ccc(C2CC(=O)C(c3ccc(C)cc3)=CN2Cc2ccccc2)cc1 (stereo not given) | -0.9 | -9.1 | -56.5 | -0.8 | -81.2 | . | .
O=C(c1cc2cccc([N+](=O)[O-])c2oc1=O)N1CCOCC1 | -0.6 | -12.4 | 12.3* | -5.4 | -4.6 | -5.6 | -0.3
CCC(C)[C@H](NC(=O)Nc1ccc(C)cc1C)C(=O)O (stereo not given in full) | 0.1 | 0.0 | 0.7 | -5.6 | -3.9 | . | .
CCCCCC[C@H](CC)CN(C(=O)Oc1ccccc1)c1ccccc1 | 0.6 | -15.7 | -2.0 | -5.4 | 0.1 | . | .
CCOc1cc(C(=O)N2CCC(CC3CC(c4ccc(Cl)cc4)=NO3)(C(=O)NCC3CCCCC3)CC2)cc(OCC)c1OCC (stereo not given) | 0.8 | 13.7 | 3.5 | 4.0 | 11.4* | -0.7 | -1.9
CC(=O)N1CCSc2ccc(S(=O)(=O)NCCc3cccc(C)c3)cc21 | 0.7 | 6.2 | 16.1* | 2.8 | -3.2 | -1.2 | -1.5
CCCCN(C(=O)C1CCCC1)c1c(N)n(CC(C)C)c(=O)[nH]c1=O | -0.3 | -7.8 | -3.2 | -1.7 | -8.1 | . | .
Cc1cccc(NC(=O)Cc2noc3ccccc23)c1 | -0.1 | 12.0 | 5.2 | -0.5 | 3.8 | . | .
SMILES | KLK7 zymogen act | ADAM10 inh | PLCg1 inh | ADAM17 inh | PLC-beta3 inh | PLCg1 ctr | PLCbeta3 conf
Cc1ccc2cc3cc(C(=O)N4CC(C)CC(C)C4)oc3nc2c1 (stereo not given) | 0.6 | -17.2 | -3.4 | -1.4 | -5.7 | . | .
CC(=O)Nc1ccc(S(=O)(=O)NCc2cn3ccsc3n2)cc1 | -0.2 | 6.8 | 10.9* | 4.1 | 11.2* | -9.7 | -1.5
Cc1cc(=O)c2n(Cc3ccccc3Cl)nc[n+]2[nH]1 | -0.4 | -7.5 | 14.2* | -4.4 | 0.7 | -2.6 | -0.9
Cc1ccccc1NS(=O)(=O)c1ccc(C)c(NS(C)(=O)=O)c1C | 0.2 | -0.9 | 9.9* | -3.8 | -1.5 | 2.3 | 0.5
Cc1ccc(Cn2c(-c3nonc3N)nc3ccccc32)cc1 | 0.3 | 8.0 | -2.4 | 0.1 | -6.0 | . | .
CCCNC(=O)c1ccc2c(c1)nc(C)n2-c1cccc(C)c1 | -0.3 | -0.1 | 12.6* | 5.7 | 3.9 | 4.0 | -0.9
CCNC(=O)C1(C)CCN1CCS(=O)(=O)c1ccc(C)cc1 (stereo not given) | 1.0 | 6.9 | 2.3 | 4.0 | 12.6* | -5.9 | -0.9
CC(C)(C)OC(=O)NC(=NCCCc1cn(CC(=O)N2CCN(C(=O)OC(C)(C)C)CC2)nn1)NC(=O)OC(C)(C)C | -0.4 | -1.5 | -0.2 | -4.6 | 3.0 | . | .
CC(=O)Nc1ccc2c(c1)C(=O)N(C)[C@H]1CC[C@H](CC(=O)NCc3ccc(F)cc3)O[C@@H]1CO2 | -0.6 | 6.2 | 5.9 | -1.2 | 6.6 | . | .
CCn1c(-c2csc3c2CCCC3)n[nH]c1=S | -0.2 | 17.8 | 5.8 | -5.5 | -3.0 | . | .
Brc1ccc(CSc2nnc(SCc3ccccc3)s2)cc1 | 0.9 | -7.3 | -0.1 | -0.8 | 0.8 | . | .
CN(Cc1ccon1)Cc1cn(Cc2ccccc2)nc1-c1ccc2c(c1)OCO2 | -0.1 | 9.8 | 5.0 | 3.8 | 5.7 | . | .
CCCCCCn1cc(CN2CC=CS2(=O)=O)nn1 | -0.2 | 0.7 | 0.3 | -2.8 | 1.4 | . | .
O=C(CSc1nc(C(F)(F)F)cc(=O)[nH]1)N1CCCCCC1 | 0.0 | -0.7 | -0.1 | -9.0 | -6.1 | . | .
CCN(CC)C(=O)CC[C@@H]1CC[C@]2(CCCN(Cc3cccc4ccccc34)C2)O1 | 0.3 | 2.8 | 3.0 | -0.2 | 2.8 | . | .
CN(C)c1cccc(NC(=O)C2(C)CC2(Cl)Cl)c1 (stereo not given) | 0.0 | 12.0 | 4.5 | 3.5 | 16.2* | -8.1 | -10.7
NS(=O)(=O)c1ccc(N/N=C/c2ccc(O)c(O)c2O)c([N+](=O)[O-])c1 | 0.1 | 8.7 | 11.6* | 0.8 | 2.4 | 4.9 | 2.9
CCc1nnc(NC(=O)CCC(=O)N2CCN(CCOc3ccc(C)cc3)CC2)s1 | 0.1 | 7.6 | 6.1 | 4.0 | 13.8* | -6.4 | -4.2
CCOC(=O)[C@]12CCCC=C1N(CCc1ccc(OC)c(OC)c1)C(=O)[C@H](CC(=O)N1CCCC1)C2 | -0.7 | -0.9 | 11.7* | 0.9 | 5.4 | -0.2 | -6.2
CS(=O)(=O)N1CCC[C@]2(CC[C@H](CCC#N)O2)C1 | 0.0 | -2.5 | 1.6 | -1.7 | -0.6 | . | .
